Source: PubChem BioAssay (National Center for Advancing Translational Sciences (NCATS))
IL-1B inflam inh – blocks inflammasome-driven IL-1 beta release. THP-1 LPS/ATP IL-1B secretion, AlphaLISA, 16 h; stronger effect = lower value. activity change, % at 57.5 µM. 360,000 tested, 4.7% active. AID 743279; in the data active = activity change below about -50%; inconclusive = mostly about -30% to -49%
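THP-1 cells pretreated 1 hr with compounds (up to 57.5 uM final), then stimulated with LPS (250 ng/mL final) plus ATP (1.25 mM final); secreted IL-1B measured by AlphaLISA after 16 hr, decreased signal indicating inhibition.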
DT40 TDP1 CPT – growth inhibition of DT40 Tdp1-/-;hTDP1 cells with camptothecin (screen for TDP1 inhibitors); chicken DT40 Tdp1-/-;hTDP1 cells + 20 nM CPT, ATP luminescence, 48 h; Potency, µM (top dose mostly 46.2 µM), for the others: top-dose activity change, negative = growth inhibition, usual class: inhibitors; 420,000 tested, 12% active; also: potency is read from the fitted curve at half-maximal effect; nearly all actives have a fitted effect of over 55% in size
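Chicken DT40 Tdp1-/- cells stably complemented with human TDP1 were seeded at 400 cells/well in medium containing 20 nM camptothecin, exposed to pin-transferred compounds, and grown at 37 °C for at least 48 hr. Viability was read as ATP luminescence.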
HT1080-NT tox – kills 2HG-producing HT-1080-NT fibrosarcoma cells. HT-1080-NT fibrosarcoma viability, CellTiter-Glo ATP luminescence, 48 h. 360,000 tested, 1.6% active. Potency, µM (highest dose often 46.1 µM), without a hit: at the highest dose activity, negative = less viability, usual class: cytotoxic. AID 686970;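 also: NT is the 2HG producing partner of a matched IDH1 knockdown line; potency is read from the fitted curve at half-maximal effect; 0% = DMSO-treated cells and -100% = media-only wells without cells; nearly all actives have a fitted effect of over 55% in size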
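Fibrosarcoma NT cells, 750 per well in 5% FBS RPMI, were exposed to compound for 48 hours. Viability: CellTiter-Glo luminescence.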
TDP1 cell noCPT – qHTS for Inhibitors of human tyrosyl-DNA phosphodiesterase 1 (TDP1): qHTS in cells in absence of CPT; 420,000 tested, 15% active; Potency, µM (highest dose often 46.2 µM), for the others: at the top dose activity change, negative = growth inhibition, actives largely listed as inhibitors; AID 686978, 2013; DT40 Tdp1-/- hTDP1 cells, no CPT, ATP luminescence, 48 h; also: potency is read from the fitted curve at half-maximal effect; nearly all actives have a fitted effect of over 55% in size
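Growth of hTDP1-complemented DT40 Tdp1-knockout cells is measured by ATP luminescence after at least 48 hr compound exposure at 37 °C, with DMSO substituting for the 20 nM CPT used in the parallel screen.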
HT1080 IDH1KD tx – HT-1080 IDH1 knockdown cell toxicity (counter line) | HT-1080 IDH1 knockdown viability, ATP luminescence, 48 h | Potency, µM (highest dose often 46.1 µM), inactives show at the top dose activity, negative = toxicity, actives largely listed as cytotoxic | 360,000 tested, 2% active | AID 686971;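 also: potency is read from the fitted curve at half-maximal effect; 0% = DMSO wells and -100% = cell-free medium wells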
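CellTiter-Glo luminescence after 48 h compound exposure at 37 degrees C of IDH1-knockdown HT-1080 cells in 5% FBS RPMI. %Activity scaled between DMSO wells and cell-free media wells, with curves fitted and assigned curve classes.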
* hit, by the source's call. An excerpt weighted towards active compounds, which were near 19% of everything screened. Unless noted, calls follow the shape of the dose curve; as a rule, active = well fitted curve in the direction sought with a large enough effect; inconclusive = small, poorly fitted or top-dose-only effect, or another doubt; inactive = no such curve, though single readings can be large; an effect the other way counts as inactive or inconclusive. Unless noted, % is scaled to controls: 0 for no effect and ±100 for the full control effect.

`COc1ccc(CC(=O)NCC2CCCN(Cc3cc(OC)cc(OC)c3)C2)cc1` (configuration not stated) gave IL-1B inflam inh -50*, DT40 TDP1 CPT -21%, HT1080-NT tox 1%, TDP1 cell noCPT -12% and HT1080 IDH1KD tx -1%.
For Cn1nc(C(=O)N2CCN(c3ccccn3)CC2)c2ccccc2c1=O the results were IL-1B inflam inh 14, DT40 TDP1 CPT inconclusive, HT1080-NT tox 7%, TDP1 cell noCPT inconclusive and HT1080 IDH1KD tx -3%.
Screening O=C(Cc1ccccc1)Nc1nccs1 returned IL-1B inflam inh -5, DT40 TDP1 CPT -17%, HT1080-NT tox -1%, TDP1 cell noCPT -14% and HT1080 IDH1KD tx 1%.
Screening CCOC(=O)[C@]12CCCC=C1N(Cc1ccc(Cl)cc1Cl)C(=O)[C@H](CC(=O)NCCC(C)C)C2 returned IL-1B inflam inh inconclusive, DT40 TDP1 CPT inconclusive, HT1080-NT tox inconclusive, TDP1 cell noCPT 21µM* and HT1080 IDH1KD tx inconclusive.
`COc1ccc(N2CCN(C(=O)c3ccc(C)c(NC(=O)c4nsc5ccccc45)c3)CC2)cc1` gave DT40 TDP1 CPT 26µM* and TDP1 cell noCPT inconclusive.
For O=[N+]([O-])c1cccc(OCCN2CCC(Cc3ccccc3)CC2)c1 the results were IL-1B inflam inh -66*, DT40 TDP1 CPT inconclusive, HT1080-NT tox inconclusive, TDP1 cell noCPT inconclusive and HT1080 IDH1KD tx inconclusive.
CCC(=O)Nc1ccc(S(=O)(=O)Nc2ccc(Cl)nn2)cc1 was read as IL-1B inflam inh -14, DT40 TDP1 CPT -26%, HT1080-NT tox -2%, TDP1 cell noCPT 19% and HT1080 IDH1KD tx 10%.
Screening CCc1ccc([C@@H]2C[C@H]3[C@@H](CN2S(=O)(=O)c2ccc(C)cc2)C(=O)C[C@@H](c2ccccc2F)N3S(=O)(=O)c2ccc(C)cc2)cc1 returned IL-1B inflam inh 5, DT40 TDP1 CPT -25%, HT1080-NT tox 0%, TDP1 cell noCPT inconclusive and HT1080 IDH1KD tx 19%.
O=C(NCc1ccc(Cl)cc1)C(=O)Nc1ccc(Br)cc1 was read as DT40 TDP1 CPT 0% and TDP1 cell noCPT -3%.
For CCOc1ccc2nc(N(CCCN(C)C)C(=O)c3ccc(S(=O)(=O)N4CCCC4)cc3)sc2c1 the results were IL-1B inflam inh 0, DT40 TDP1 CPT inconclusive, HT1080-NT tox -17%, TDP1 cell noCPT -29% and HT1080 IDH1KD tx -11%.
Screening CCOC(=O)c1scc(-c2ccc(C)cc2)c1S(=O)(=O)N1CCN(c2ccccc2F)CC1 returned DT40 TDP1 CPT 15µM* and TDP1 cell noCPT 18µM*.
`Cc1ccc(S(=O)(=O)N2Cc3ccccc3CC2C(N)=O)cc1` (configuration not stated) gave IL-1B inflam inh 8, DT40 TDP1 CPT -3%, HT1080-NT tox 11%, TDP1 cell noCPT -13% and HT1080 IDH1KD tx 7%.
For CCOC(=O)C1=C(c2ccccc2)OC(N)=C(C#N)C1c1ccncc1 (configuration not stated) the results were IL-1B inflam inh -15, DT40 TDP1 CPT 23µM*, HT1080-NT tox -6%, TDP1 cell noCPT inconclusive and HT1080 IDH1KD tx -3%.
For O=c1c2c(n3nnnc3n1-c1ccccc1)-c1ccccc1CC21CCCC1 the results were IL-1B inflam inh 21, DT40 TDP1 CPT 2.3µM*, HT1080-NT tox -2%, TDP1 cell noCPT inconclusive and HT1080 IDH1KD tx -8%.
For COC(=O)c1ccc(CNCC(O)COc2ccc(-c3ccccc3)cc2)cc1 (configuration not stated) the results were IL-1B inflam inh 14, DT40 TDP1 CPT inconclusive, HT1080-NT tox -15%, TDP1 cell noCPT inconclusive and HT1080 IDH1KD tx -10%.
`CCc1ccc(CN(C)C(=O)c2cc(COc3cncc(Cl)c3)on2)cc1` gave IL-1B inflam inh -22, DT40 TDP1 CPT inconclusive, HT1080-NT tox -23%, TDP1 cell noCPT inconclusive and HT1080 IDH1KD tx inconclusive.
Screening N=c1c(C(=O)NC2CCCCC2)cc2c(=O)n3ccccc3nc2n1Cc1ccccc1 returned IL-1B inflam inh 21, DT40 TDP1 CPT inconclusive, HT1080-NT tox -2%, TDP1 cell noCPT inconclusive and HT1080 IDH1KD tx 1%.
